Results filed as inconclusive are left out. A number with no mark means an inactive call. Activity calls are given as the source filed them. Calls come from the whole dose curve; as a rule, active = well fitted activation curve with a large enough effect in the repeat runs; inconclusive = weak or mixed curves; inactive = no such curve, though single readings can be large or run the other way. Positions of bridges follow the written chain, without caps; N, C: chain ends. Non-standard residues stand in square brackets, D forms with d. Residues, ends and D or L forms follow the SMILES beside them. hArg = N=C(N)NCCCC[C@H](N)C(=O)O; Mpa = O=C(O)CCS
Assay: qHTS assay for small molecules that induce genotoxicity in human embryonic kidney cells expressing luciferase-tagged ATAD5 (AID 651632); note: nearly all actives have a fitted effect of over 15% in size
Conditions: HEK293T ATAD5-luciferase induction, 16 h; series mostly up to 83.3 µM; activation: at the top concentration
From the text: U.S. Tox21 Program National Center for Advancing Translational Sciences [NCATS] NIH Chemical Genomics Center [NCGC] U.S. Environmental Protection Agency [EPA] National Institutes of Environmental Health Sciences [NIEHS] National Toxicology Program [NTP] U.S. Food and Drug Administration [FDA] Tox21 Assay Overview: As cancer cells divide rapidly and during every cell division they need to duplicate their genome by DNA replication. The failure to do so results in the cancer cell death. Based on this concept, many chemotherapeutic agents were developed but have limitations such as low efficacy and severe side effects etc. A new cell based assay was developed to find the compounds that effectively block DNA replication either by directly damaging DNA or by inhibiting other cellular mechanisms. Enhanced Level of Genome Instability Gene 1 (ELG1; human ATAD5) protein levels increase in response to various types of DNA damage. Using a luciferase reporter-gene tagged with ATAD5, a cell-based assay [developed by Kyungjae Myung, NHGRI, NIH] was used to measure the induction of ATAD5 in human embryonic kidney cells (HEK293T). So, increase in luciferase activity can be used to identify the compounds that cause genetic stress.
Tox21 Assay Protocol Summary: For genotoxicity screening, 2,000 cells in 5 uL/well were dispensed into white, solid-bottom 1536-well plates using a Multidrop Combi (Thermo Scientific) dispenser. Following transfer of 23 nL compound or DMSO vehicle by a pin tool, the plates were incubated 16 hr at 37C and 5% CO2. 5 ul Amplite (AAT Bioquest, Inc.) was then added to each plate and following 30 min incubation at room temperature, luciferase activity was quantified on a ViewLux CCD-based plate reader.
% is set by controls: 0 for no effect and ±100 for the full control effect.

SMILES	activation	outcome
ONc1ccccc1	3.77% [at 95.3 µM]	
CC(=O)c1cc(C)oc1C	-1.49% [at 95.3 µM]	
O=C1c2ccccc2C(=O)c2cc(Cl)ccc21	2.88% [at 8.08 µM]	
CC(=O)CCC1=C(C)CCCC1(C)C	1.2%	
CC(N)CCCC(C)(C)O (stereo not given)	1.27%	
CCO	3.08% [at 95.3 µM]	
COc1ccc2c(c1)c1c3n2CCN(C)C3=NCC1	-0.457%	
CN1C[C@@H]2C[C@H]1CN2c1cc2c(cc1F)c(=O)c(C(=O)O)cn2C1CC1	-1.24%	
CC1CCc2c(N3CCC(O)CC3)c(F)cc3c(=O)c(C(=O)O)cn1c23 (stereo not given)	1.19%	
OC[C@@H](O)C(O)[C@@H](O)CO (stereo not given in full)	-0.522% [at 95.3 µM]	
O=Cc1cc2ccccc2o1	1.84%	
CCCCSCCCC	4.3%	
CN(C)C(C)(C)CO	1.81%	
CCCCOCCOC(=O)COc1ccc(Cl)cc1Cl	2.2%	
N#Cc1cscn1	-0.444%	
CCOc1cccc(N)c1	-0.981%	
Cc1c(Cl)cccc1Cl	2.1%	
CCCCCCC1(C)CCC(=O)O1 (stereo not given)	-3.56%	
c1ccc2c(CC3=NCCN3)cccc2c1		inactive
Cc1c(C(=O)c2c[nH]n(C)c2=O)ccc(S(C)(=O)=O)c1C1=NOCC1	-2.8% [at 39.1 µM]	

SMILES	activation	outcome
CN1CCOC(c2ccccc2)c2ccccc2C1 (stereo not given)	-0.828% [at 39.1 µM]	
O=[N+]([O-])c1c(Cl)cc(Cl)cc1Cl	-4.44%	
COC(=O)CCCCC(=O)O	2.96%	
Cc1ccnc(N)c1	-1.06%	
COc1c2occc2c(OC)c2c(=O)cc(C)oc12	0.672% [at 39.1 µM]	
CC(C)OC(=O)OCOP(=O)(CO[C@H](C)Cn1cnc2c(N)ncnc21)OCOC(=O)OC(C)C		inactive
NC(=O)[C@@H]1CSSCCC(=O)N[C@@H](CCCCN=C(N)N)C(=O)NCC(=O)N[C@@H](CC(=O)O)C(=O)N[C@@H](Cc2c[nH]c3ccccc23)C(=O)N2CCC[C@H]2C(=O)N1 ([Mpa][hArg]GDWPC-NH2; disulfide 1-7)	2.45%	
OCC(O)CN1CCN(c2ccccc2)CC1 (stereo not given)	0.745%	
CCCCOC(=O)C(C)O (stereo not given)	1.63%	
COc1nc(N)nc2nc[nH]c12	4.39%	
CN(C)CCOC(=O)C(c1ccccc1)C1(O)CCCC1 (stereo not given)	1.69%	
CC1(C)O[C@H]2CC(=O)OC[C@]23[C@H]2CC[C@@]4(C)[C@H](c5ccoc5)OC(=O)[C@H]5O[C@]54[C@]2(C)C(=O)C[C@@H]13	3.1%	
O=C(O)CNC(=O)CNC(=O)CNC(=O)CSC(=O)c1ccccc1	2.56%	
CC(=O)Nc1ccc(OC(=O)c2ccccc2OC(C)=O)cc1	6.13%	
NCc1ccc(S(N)(=O)=O)cc1	-2% [at 39.1 µM]	
CN(C)CCCCl	0.788% [at 95.3 µM]	
CCOC(CN1CCN(CC(C)C(=O)c2ccccc2)CC1)c1ccccc1 (stereo not given)	-7.53%	
CO/N=C(/C(=O)N[C@@H]1C(=O)N2C(C(=O)[O-])=C(C[n+]3ccn4ncccc43)CS[C@H]12)c1nsc(N)n1		inactive
Cn1nnc2c(C(N)=O)ncn2c1=O	-1.1%	
CCC(=O)CC	0.747%	

Reference: PubChem BioAssay (Tox21)
